Experiment [1] is described as follows: NCI Yeast Anticancer Drug Screen. Data for the rad50 strain (AID 155).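 Note: 0% = growth of vehicle-only cultures of the same strain.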 The conditions noted are these: S. cerevisiae rad50 strain growth inhibition, hits give high values. Summed up: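 A DNA repair-deficient yeast mutant serves as the test organism; compound-induced growth inhibition is calculated against vehicle-treated cells.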
Experiment [2] can be described thus: NCI Yeast Anticancer Drug Screen. Data for the mec2-1 strain (AID 157). The conditions noted are these: S. cerevisiae mec2-1 strain, hits give high values. The method, boiled down:
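Strain: mec2-1 (DNA repair/cell cycle alteration). Compound exposure, then growth measured; inhibition expressed relative to vehicle.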

Experiment [3] in a line: NCI Yeast Anticancer Drug Screen. Data for the sgs1 mgt1 strain (AID 161).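 Note: 0% = growth of cultures given vehicle only.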 The conditions noted are these: S. cerevisiae sgs1 mgt1 strain, hits give high values. The method, boiled down: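 Mutant yeast exposed to compound; growth scored against vehicle-only wells.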
A short description of experiment [4]: NCI Yeast Anticancer Drug Screen. Data for the cln2 rad14 strain (AID 165).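 Note: 0% = growth equal to vehicle treated cultures.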 The settings on record: S. cerevisiae cln2 rad14 strain, hits give high values. Summed up:
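Compounds are applied to the cln2 rad14 yeast strain, and growth is then compared with that of vehicle-treated cultures to give inhibition.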

Experiment [5] in a line: NCI Yeast Anticancer Drug Screen. Data for the bub3 strain (AID 167). The conditions noted are these: S. cerevisiae bub3 mutant strain, hits give high values. Summed up:
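Inhibition values come from growth of compound-treated mutant yeast normalised to vehicle-treated controls.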

A short description of experiment [6]: NCI Yeast Anticancer Drug Screen. Data for the mlh1 rad18 strain (AID 175). The settings on record: S. cerevisiae mlh1 rad18 strain growth inhibition, hits give high values. The method, boiled down:
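Read-out is yeast growth inhibition, calculated against vehicle-only controls. The compound was applied to a strain engineered with DNA damage repair alterations.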

Setting [7] is: at 5.0 µM (retest, dose inferred, filed as 0.5).
[8] abbreviates: at 50.0 µM (retest, dose inferred, filed as 5.0).

Our source for the growth inhibition values is PubChem BioAssay (NCI).

Each structure is given as a SMILES string. About 79,000 compounds went through this panel and 15% of them were active in at least one assay; those are over-represented in the sample as a whole. A number with no mark means an inactive call. The source made the active and inactive calls. Cut-off read from the data, not from the text of the source: active = growth inhibition above about 70%; inactive = the rest.

For `O=[N+]([O-])c1ncn(C2OC(CO)C(O)C2O)c1S` (stereo not given), the growth inhibition in experiment [1] (setting [7]) was -5%; in experiment [1] (setting [8]), -3%; in experiment [1] (at 50.0 µM) it was -2.85%; in experiment [2] (setting [7]), 2%; in experiment [2] (setting [8]) it was -8%; in experiment [2] (at 50.0 µM), 24.6%. Moreover, the growth inhibition in experiment [3] (setting [7]) is -1%; in experiment [3] (setting [8]), -3%; in experiment [3] (at 50.0 µM), 14.6%; in experiment [4] (setting [7]), -3%; in experiment [4] (setting [8]), -5%; in experiment [4] (at 50.0 µM) it was 66.1%. Besides, the growth inhibition is -12% in experiment [5] (setting [7]); -14% in experiment [5] (setting [8]); 1.15% in experiment [5] (at 50.0 µM); -6% in experiment [6] (setting [7]); -8% in experiment [6] (setting [8]); 8.05% in experiment [6] (at 50.0 µM).

Turning to `Nc1ncnc2c1c(-c1ccccc1)cn2-c1ccc(Br)cc1`, the growth inhibition in experiment [1] (setting [7]) is 23%; in experiment [1] (setting [8]), 38%; in experiment [1] (at 50.0 µM), 43.1%; in experiment [2] (setting [7]) it was 16%; in experiment [2] (setting [8]) it was 43%; in experiment [2] (at 50.0 µM), 21.7%. In addition, the growth inhibition in experiment [3] (setting [7]) is 47%; in experiment [3] (setting [8]), 80% (active); in experiment [3] (at 50.0 µM), 94% (active); in experiment [4] (setting [7]) it was 13%; in experiment [4] (setting [8]) it was 44%; in experiment [4] (at 50.0 µM), 28.1%. The growth inhibition in experiment [5] (setting [7]) is 3%; in experiment [5] (setting [8]), 37%; in experiment [5] (at 50.0 µM), -1.8%; in experiment [6] (setting [7]) it was 14%; in experiment [6] (setting [8]), 58%; in experiment [6] (at 50.0 µM), 58.9%.

Regarding `C=C1C(=O)O[C@@H]2C[C@@]3(C)CCC[C@H](C)C3=C[C@H]12`, the growth inhibition in experiment [1] (setting [7]) is 11%; in experiment [1] (setting [8]), 91% (active); in experiment [1] (at 50.0 µM) it was 50.5%; in experiment [2] (setting [7]), 23%; in experiment [2] (setting [8]) it was 98% (active); in experiment [2] (at 50.0 µM), 67.2%. Also, the growth inhibition is 24% in experiment [3] (setting [7]); 98% (active) in experiment [3] (setting [8]); 81.7% (active) in experiment [3] (at 50.0 µM); 6% in experiment [4] (setting [7]); 64% in experiment [4] (setting [8]); 41.5% in experiment [4] (at 50.0 µM). Further, the growth inhibition in experiment [5] (setting [7]) was 4%; in experiment [5] (setting [8]) it was 95% (active); in experiment [5] (at 50.0 µM), 81.3% (active); in experiment [6] (setting [7]), 14%; in experiment [6] (setting [8]) it was 96% (active); in experiment [6] (at 50.0 µM) it was 68.5%.

Turning to `CC(N1CCOCC1)C(O)(c1ccccc1)c1ccccn1` (stereo not given), the growth inhibition is 3% in experiment [1] (setting [7]); 10% in experiment [1] (setting [8]); -19.4% in experiment [1] (at 50.0 µM); -1% in experiment [2] (setting [7]); -15% in experiment [2] (setting [8]); -35.9% in experiment [2] (at 50.0 µM). In addition, the growth inhibition in experiment [3] (setting [7]) is -4%; in experiment [3] (setting [8]), -15%; in experiment [3] (at 50.0 µM), -32.6%; in experiment [4] (setting [7]) it was 24%; in experiment [4] (setting [8]) it was -1%; in experiment [4] (at 50.0 µM), 60.2%. Further, the growth inhibition was -2% in experiment [5] (setting [7]); -15% in experiment [5] (setting [8]); -42.4% in experiment [5] (at 50.0 µM); 4% in experiment [6] (setting [7]); 19% in experiment [6] (setting [8]); 2.75% in experiment [6] (at 50.0 µM).

Turning to `C=C1CC(Cn2cc(C)c(=O)[nH]c2=O)(c2ccc(Cl)cc2)OC1=O` (stereo not given), the growth inhibition was -7% in experiment [1] (setting [7]); 82% (active) in experiment [1] (setting [8]); 69.8% in experiment [1] (at 50.0 µM); -11% in experiment [2] (setting [7]); 94% (active) in experiment [2] (setting [8]); 73.1% (active) in experiment [2] (at 50.0 µM). For the same compound, the growth inhibition in experiment [3] (setting [7]) is -27%; in experiment [3] (setting [8]), 85% (active); in experiment [3] (at 50.0 µM), 74.2% (active); in experiment [4] (setting [7]), 13%; in experiment [4] (setting [8]), 43%; in experiment [4] (at 50.0 µM), 65%. The growth inhibition was 8% in experiment [5] (setting [7]); 89% (active) in experiment [5] (setting [8]); 78.3% (active) in experiment [5] (at 50.0 µM); 7% in experiment [6] (setting [7]); 91% (active) in experiment [6] (setting [8]); 85.3% (active) in experiment [6] (at 50.0 µM).

With `CCCCCC/C=C/C#CCCCCCCCC(=O)O`, the growth inhibition in experiment [1] (setting [7]) is 30%; in experiment [1] (setting [8]), 15%; in experiment [1] (at 50.0 µM) it was 5.5%; in experiment [2] (setting [7]), 21%; in experiment [2] (setting [8]), 11%; in experiment [2] (at 50.0 µM), 9.2%. Further, the growth inhibition is 33% in experiment [3] (setting [7]); 37% in experiment [3] (setting [8]); 14% in experiment [3] (at 50.0 µM); 17% in experiment [4] (setting [7]); 16% in experiment [4] (setting [8]); 11.8% in experiment [4] (at 50.0 µM). Besides, the growth inhibition in experiment [5] (setting [7]) was 19%; in experiment [5] (setting [8]), 3%; in experiment [5] (at 50.0 µM) it was 17.3%; in experiment [6] (setting [7]) it was 57%; in experiment [6] (setting [8]), 44%; in experiment [6] (at 50.0 µM), -88.8%.

As to `CC(C)C1=C(O)C2=C(C(=O)C1=O)C1(C)CCCC(C)(C)C1C(O)C2OC=O` (stereo not given), the growth inhibition is 91% (active) in experiment [1] (setting [7]); 95% (active) in experiment [1] (setting [8]); 92.2% (active) in experiment [1] (at 50.0 µM); 100% (active) in experiment [2] (setting [7]); 100% (active) in experiment [2] (setting [8]); 93.7% (active) in experiment [2] (at 50.0 µM). Besides, the growth inhibition in experiment [3] (setting [7]) is 99% (active); in experiment [3] (setting [8]) it was 100% (active); in experiment [3] (at 50.0 µM) it was 93.5% (active); in experiment [4] (setting [7]), 81% (active); in experiment [4] (setting [8]), 99% (active); in experiment [4] (at 50.0 µM) it was 92% (active). Moreover, the growth inhibition was 100% (active) in experiment [5] (setting [7]); 100% (active) in experiment [5] (setting [8]); 92.5% (active) in experiment [5] (at 50.0 µM); 98% (active) in experiment [6] (setting [7]); 99% (active) in experiment [6] (setting [8]); 87.5% (active) in experiment [6] (at 50.0 µM).

With `COc1cc2c3c(c4ccc(OC)c(OC)c4c2cc1OC)CN1CCC[C@@H]1C3`, the growth inhibition is 11% in experiment [1] (setting [7]); 95% (active) in experiment [1] (setting [8]); 92% (active) in experiment [1] (at 50.0 µM); 8% in experiment [2] (setting [7]); 99% (active) in experiment [2] (setting [8]); 93.5% (active) in experiment [2] (at 50.0 µM). Besides, the growth inhibition in experiment [3] (setting [7]) was 15%; in experiment [3] (setting [8]) it was 96% (active); in experiment [3] (at 50.0 µM), 93% (active); in experiment [4] (setting [7]), 1%; in experiment [4] (setting [8]) it was 92% (active); in experiment [4] (at 50.0 µM), 91.2% (active). For the same compound, the growth inhibition in experiment [5] (setting [7]) is 8%; in experiment [5] (setting [8]), 98% (active); in experiment [5] (at 50.0 µM), 92.3% (active); in experiment [6] (setting [7]) it was -29%; in experiment [6] (setting [8]), 93% (active); in experiment [6] (at 50.0 µM) it was 88.5% (active).

Take `CCOC(=O)C(CCOC)C(=O)OCC`: the growth inhibition in experiment [1] (setting [7]) is 4%; in experiment [1] (setting [8]), 81% (active); in experiment [1] (at 50.0 µM) it was 73.3% (active); in experiment [2] (setting [7]), 0%; in experiment [2] (setting [8]), 30%; in experiment [2] (at 50.0 µM) it was 70.9% (active). Besides, the growth inhibition is 1% in experiment [3] (setting [7]); 46% in experiment [3] (setting [8]); 43.9% in experiment [3] (at 50.0 µM); 3% in experiment [4] (setting [7]); 65% in experiment [4] (setting [8]); 41.8% in experiment [4] (at 50.0 µM). For the same compound, the growth inhibition in experiment [5] (setting [7]) was 1%; in experiment [5] (setting [8]), 48%; in experiment [5] (at 50.0 µM), 95.7% (active); in experiment [6] (setting [7]), 5%; in experiment [6] (setting [8]) it was 72% (active); in experiment [6] (at 50.0 µM) it was 43.6%.

On to `O=c1c2cccc3cccc(c4oc5c6cccc7cccc(c(=O)c5c14)c76)c32`, for which the growth inhibition was 16% in experiment [1] (setting [7]); 92% (active) in experiment [1] (setting [8]); 95.5% (active) in experiment [1] (at 50.0 µM); 13% in experiment [2] (setting [7]); 97% (active) in experiment [2] (setting [8]); 88.5% (active) in experiment [2] (at 50.0 µM). Also, the growth inhibition is 15% in experiment [3] (setting [7]); 97% (active) in experiment [3] (setting [8]); 97.2% (active) in experiment [3] (at 50.0 µM); 13% in experiment [4] (setting [7]); 88% (active) in experiment [4] (setting [8]); 93.9% (active) in experiment [4] (at 50.0 µM). For the same compound, the growth inhibition in experiment [5] (setting [7]) was 37%; in experiment [5] (setting [8]), 94% (active); in experiment [5] (at 50.0 µM), 96.3% (active); in experiment [6] (setting [7]), 17%; in experiment [6] (setting [8]) it was 97% (active); in experiment [6] (at 50.0 µM) it was 98.9% (active).
